In PubChem BioAssay (NCATS) one finds max response data, which are given here for 40 molecules.

Where “and” joins values, the source holds several entries; their conditions need not be identical. Identical values can stand only once. Inconclusive results are not listed. A number with no mark means an inactive call. Calls come from the whole dose curve; as a rule, active = well fitted cell-killing curve with a large enough effect; inconclusive = small, poorly fitted or top-dose-only effect, or effect the other way; inactive = flat fitted curve, though single readings scatter.
% is set by controls: 0 for no effect and ±100 for the full control effect.

This assay is described as follows: qHTS assay for cell viability of HEK293 cells (AID 743288). Note: nearly all actives have a fitted effect of over 50% in size. The note with it: ATP luminescence (CellTiter-Glo), 18 h; max response: hits give low values. From the text: National Center for Advancing Translational Sciences [NCATS]
NIH Chemical Genomics Center [NCGC]
U.S. Environmental Protection Agency [EPA]
National Institutes of Environmental Health Sciences [NIEHS]
National Toxicology Program [NTP]
U.S. Food and Drug Administration [FDA]
The CellTiter-Glo Luminescent Cell Viability Assay (Promega, Madison, WI) is a homogeneous method to determine the number of viable cells in culture based on quantitation of the ATP present, which signals the presence of metabolically active cells. This cell viability assay was used to screen environmental chemicals in the Hek293 cell line.
Tox21 Assay Protocol Summary:
Cell viability after compound treatment was measured using a luciferase-coupled ATP quantitation assay (CellTiter-Glo viability assay, Promega, Madison, WI) in parental HEK293 cells. Total intracellular ATP content corresponds to the number of metabolically competent cells after compound treatment. The cells were dispensed at 2,000 cells/5 uL/well in 1,536-well white/solid bottom assay plates using a Flying Reagent Dispenser (Aurora Discovery, San Diego, CA). The cells were incubated a minimum of 5 h at 37 C, followed by the addition of 23 nL of compounds dissolved in DMSO, positive controls or DMSO only using a pintool work station (Kalypsys, San Diego, CA). The assay plates were incubated for 18 h at 37 C, followed by the addition of 5 uL/well of CellTiter-Glo reagent. After 30 min incubation at room temperature, the luminescence intensity of the plates was measured using a ViewLux plate reader (PerkinElmer, Shelton, CT).
`CC(C)C(=O)OCC(C)(C)C(OC(=O)C(C)C)C(C)C` (stereo not given): the max response is -13%. On to `Clc1ccc([C@@]2(Cn3cncn3)C[C@H](Br)CO2)c(Cl)c1`, for which the max response was -14.4%.

Take `CC(C)CC(C)Nc1ccc(Nc2ccccc2)cc1` (stereo not given): the max response is -21.7%. With `Cc1ccccc1CO[C@@H]1C[C@@]2(C(C)C)CC[C@]1(C)O2` the figure was -20.5%; with `CCOC(=O)COc1cc(-c2nn(C)c(OC(F)F)c2Cl)c(F)cc1Cl`, -5.44%. As to `COP(=O)(OC)Oc1nc(Cl)c(Cl)cc1Cl`, the max response is -6.19%.

As for `N#CN=C1SCCN1Cc1ccc(Cl)nc1`, the max response was 1.43%.

In the case of `CCCOCC(=Nc1ccc(Cl)cc1C(F)(F)F)n1ccnc1`, the max response is -21.5%. On to `C[C@H]1[C@H](c2ccc(Cl)cc2)SC(=O)N1C(=O)NC1CCCCC1`, for which the max response is -26%. With `COC(=O)c1ccccc1CS(=O)(=O)NC(=O)Nc1nc(OC)cc(OC)n1`, the max response was -8.65%.

As for `CCSC(=O)N(CC)C1CCCCC1`, the max response was 10.3%. For `CCNc1nc(Cl)nc(NC(C)(C)C#N)n1`, the max response is 4.63%. As to `CCCCC(O)(Cn1cncn1)c1ccc(Cl)cc1Cl` (stereo not given), the max response was -16.7%.

With `ClC1=C(Cl)C2(Cl)C3C4OC4C(Cl)C3C1(Cl)C2(Cl)Cl` (stereo not given), the max response is -17.2%. Regarding `O=C(Nc1ccccc1)Nc1ccnc(Cl)c1`, the max response was -3.84%.

As for `CCOP(=O)(SC(C)CC)N1CCSC1=O` (stereo not given), the max response is 6.21%. With `N#Cc1cc(Br)c(O)c(Br)c1`, the max response was -7.19%. Consider `Cc1ccc2ccccc2c1C`, for which the max response is 5.03%.

Turning to `Cn1cc(-c2ccccc2)c(=O)c(-c2cccc(C(F)(F)F)c2)c1`, the max response was -5.04%.

On to `O=C1c2ccccc2C(=O)C1C(=O)C(c1ccccc1)c1ccc(Cl)cc1` (stereo not given), for which the max response is -28.8%. With `O=C(NC(=O)c1c(F)cccc1F)Nc1cc(Cl)c(OC(F)(F)C(F)C(F)(F)F)c(Cl)c1F` (stereo not given) the figure was -24.3%; with `Cc1ccn2nc(S(=O)(=O)Nc3c(F)cccc3F)nc2n1`, -3.63%; with `c1cc[n+]2c(c1)-c1cccc[n+]1CC2`, -11.6%. Regarding `CON=C(C(=O)OC)c1ccccc1CO/N=C(\C)c1cccc(C(F)(F)F)c1`, the max response was -22.9%.

As for `CCOP(=O)(NC(C)C)Oc1ccc(S(C)=O)c(C)c1` (stereo not given), the max response is -0.132%.

Regarding `CCN(CC)C(=O)C(C)Oc1cccc2ccccc12` (stereo not given), the max response was -1.61%. For `CCCCC(CC)COC(=O)Cl` (stereo not given), the max response is -1.32%. Take `N#CCNC(=O)c1cnccc1C(F)(F)F`: the max response is -6.61%. Regarding `COC(C)(C)CCC[C@H](C)C/C=C/C(C)=C/C(=O)OC(C)C`, the max response is -5.99%. Consider `C[N+]1(C)CCCCC1`, for which the max response is -11.8%. On to `COC(=O)/C=C(\C)OP(=O)(OC)OC`, for which the max response was -3.83%. For the molecule `Brc1c(Br)c(Br)c(Br)c(Br)c1Br`, the max response is -0.224%. In the case of `CCCCN(CC)C(=O)SCCC`, the max response is -1.81%.

Turning to `CCOc1cc(Oc2ccc(C(F)(F)F)cc2Cl)ccc1[N+](=O)[O-]`, the max response is -7.71%. Consider `O=C(O)C(F)(F)C(F)(F)C(F)(F)C(F)(F)C(F)(F)C(F)(F)C(F)(F)C(F)(F)C(F)(F)F`, for which the max response was -5.33% and -8.2%. For the molecule `O=C1C=CC(=O)c2ccccc21`, the max response was -3.96%. Take `CCCCCCCCCCCCN(C)C`: the max response is -1.64%. Turning to `CCOP(=S)(OCC)SCC(=O)NC(C)C`, the max response is -3.84%. With `CCOc1nc(C(Cl)(Cl)Cl)ns1`, the max response is -11.1%.

`O=[As](O)(O)O`: the max response is -4.83%.
